Measured values as given in PubChem BioAssay (Tox21).
Several values for one entry are separate records, joined by “and”; a condition that tells them apart may be missing. Equal values may be shown once. Inconclusive results are not listed. Unmarked numbers belong to inactive results. Activity calls are given as the source filed them. Calls come from the whole dose curve; as a rule, active = well fitted activation curve with a large enough effect in the repeat runs; inconclusive = weak or mixed curves; inactive = no such curve, though single readings can be large or run the other way.

Each compound was assayed against Nuclear receptor subfamily 1 group I member 2 (Rattus norvegicus) (UniProt Q9R1A7) (assay: Rat pregnane X receptor (rPXR) activation by small molecules, qHTS assay (AID 1346983; note: nearly all actives have a fitted effect of over 20% in size)). Conditions: rPXR luciferase reporter cells, One-Glo luminescence, 24 h; max activation: hits give high values.
Chain of Nuclear receptor subfamily 1 group I member 2 (Rattus norvegicus) (Q9R1A7 whole entry, looked up): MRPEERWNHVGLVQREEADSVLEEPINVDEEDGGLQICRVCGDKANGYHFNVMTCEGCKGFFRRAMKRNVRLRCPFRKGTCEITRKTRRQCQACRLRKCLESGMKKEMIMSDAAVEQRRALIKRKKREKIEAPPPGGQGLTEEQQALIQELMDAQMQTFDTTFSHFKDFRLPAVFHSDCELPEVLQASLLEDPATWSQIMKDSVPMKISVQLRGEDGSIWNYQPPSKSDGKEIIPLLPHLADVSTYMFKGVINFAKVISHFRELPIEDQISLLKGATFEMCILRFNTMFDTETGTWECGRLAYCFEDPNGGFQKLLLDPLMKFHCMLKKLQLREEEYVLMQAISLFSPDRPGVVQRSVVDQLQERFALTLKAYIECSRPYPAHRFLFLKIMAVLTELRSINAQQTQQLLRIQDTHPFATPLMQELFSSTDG
In short: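 Cell-based rPXR activation assay: rPXR cells, 2,000 per well, rested 5hr at 37 C, then exposed to compounds in DMSO for 24 hr at 37 C. Luciferase activity read by One-Glo luminescence after 30 min at room temperature.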
% is set by controls: 0 for no effect and ±100 for the full control effect; potency is the fitted concentration of half-maximal effect.

Q: With CCC(=O)OC(OP(=O)(CCCCc1ccccc1)CC(=O)N1C[C@H](C2CCCCC2)C[C@H]1C(=O)O)C(C)C (stereo partly drawn) as the compound, how does the max activation read?
A: Its max activation is -3.49%.

Q: With NC(=O)c1cc[n+](CC2=C(C(=O)O)N3C(=O)[C@@H](NC(=O)C(c4ccccc4)S(=O)(=O)[O-])[C@H]3SC2)cc1 (stereo partly drawn) as the compound, how does the max activation read?
A: Its max activation is -2.77%.

Q: For FC(F)(F)C(F)(F)C(F)(F)C(F)(F)C(F)(F)F, which max activation is on record?
A: Its max activation is -2.03%.

Q: With O=C(O)/C=C/C(=O)Nc1ccc(S(=O)(=O)Nc2nccs2)cc1 as the compound, how does the max activation read?
A: Its max activation is -4.08%.

Q: With O=C(O)Cc1nn(Cc2ccc(Br)cc2F)c(=O)c2ccccc12 as the compound, how does the max activation read?
A: Its max activation is 0.657%.

Q: Which max activation does the source give for CCCCCCCCCCCCCCCCCCOCC(COP(=O)([O-])OCC[N+](C)(C)C)OC (stereo not drawn) here?
A: The max activation was -1.53%.

Q: Which max activation does the source give for CN[C@@H]1[C@@H](O[C@H]2O[C@H](CO)[C@@H](N)[C@H](O)[C@H]2O)O[C@H]2C[C@@H](N)[C@@H](O[C@H]3[C@H](O)[C@@H](O)[C@H](N)C[C@@H]3N)O[C@@H]2[C@@H]1O here?
A: The max activation was -0.875%.

Q: How did the max activation turn out when CCCCCCCCCCCCCC(=O)OCC(COP(=O)([O-])OCC[N+](C)(C)C)OC(=O)CCCCCCCCCCCCC (stereo not drawn) was run?
A: Its max activation is -1.21%.

Q: How did the max activation turn out when C=N[C@@H](C(=O)N[C@@H]1C(=O)N2[C@@H]1SC(C)(C)[C@@H]2C(=O)O)c1ccccc1 was run?
A: Its max activation is -2.74%.

Q: CCOC(=O)[C@H](CCc1ccccc1)N[C@@H](C)C(=O)N1[C@H](C(=O)O)C[C@H]2CCCC[C@@H]21 was tested. Which max activation did it give?
A: The max activation was -1.14%.

Q: With C/C=C/C1=C(C(=O)O)N2C(=O)[C@@H](NC(=O)[C@H](N)c3ccc(O)cc3)[C@H]2SC1 as the compound, how does the max activation read?
A: The max activation was -4.1%.

Q: Which max activation does the source give for N=C(N)n1cccn1 here?
A: Its max activation is -4.29%.

Q: With O=C(O)COc1ccc(C(=O)c2cccs2)c(Cl)c1Cl as the compound, how does the max activation read?
A: The max activation was -1.39% and -4.28%.

Q: O=C1CCC(c2ccccc2)(C2CCN(Cc3ccccc3)CC2)C(=O)N1 (stereo not drawn) was tested. Which max activation did it give?
A: Its max activation is 4.99%.

Q: Which max activation does the source give for CC[C@@H](C(=O)[C@@H](C)[C@@H](O)[C@H](C)CCc1ccc(C)c(O)c1C(=O)O)[C@H]1O[C@](CC)([C@H]2CC[C@](O)(CC)[C@H](C)O2)C[C@@H]1C here?
A: The max activation was -6.82%.

Q: With CN1C(=O)C[C@@H](C(=O)N[C@@H](Cc2cnc[nH]2)C(=O)N2CCC[C@H]2C(N)=O)NC1=O as the compound, how does the max activation read?
A: Its max activation is -0.675%.

Q: CC(C)OC(=O)Nc1ccc2nc(-c3cscn3)[nH]c2c1 was tested. Which Potency did it give?
A: Its Potency is 8.91 µM (active).

Q: How did the max activation turn out when CC(=O)Nc1ccc(OC(C)=O)cc1 was run?
A: The max activation was -1.35%.

Q: With CC1(C)S[C@@H]2[C@H](N3C(=O)C(c4ccccc4)NC3(C)C)C(=O)N2[C@H]1C(=O)O (stereo partly drawn) as the compound, how does the max activation read?
A: The max activation was -2.27%.

Q: Which max activation does the source give for CC/C=C\C/C=C\C/C=C\C/C=C\C/C=C\CCCC(=O)O here?
A: The max activation was -0.855%.

Q: Which max activation does the source give for CC(C)=CCC/C(C)=C/CC/C(C)=C/CC/C(C)=C/CC1=C(C)C(=O)c2ccccc2C1=O here?
A: The max activation was -1.32%.

Q: For CC(C)CCC[C@@H](C)[C@H]1CC[C@H]2[C@@H]3CC[C@@H]4C[C@H](O)CC[C@]4(C)[C@H]3CC[C@]12C, which max activation is on record?
A: Its max activation is -7.28%.

Q: O=C1c2c(O)cccc2[C@H]([C@@H]2O[C@H](CO)[C@@H](O)[C@H](O)[C@H]2O)c2cc(CO)cc(O)c21 was tested. Which max activation did it give?
A: The max activation was 0.818%.

Q: For NC(=O)CC[C@@H]1NC(=O)[C@H](Cc2ccccc2)NC(=O)[C@H](Cc2ccc(O)cc2)NC(=O)[C@@H](N)CSSC[C@@H](C(=O)N2CCC[C@H]2C(=O)N[C@@H](CCCN=C(N)N)C(=O)NCC(N)=O)NC(=O)[C@H](CC(N)=O)NC1=O, which max activation is on record?
A: Its max activation is -0.0397%.

Q: With O=P(O)(O)CP(=O)(O)O as the compound, how does the max activation read?
A: The max activation was -0.378%.

Q: With Cc1cc(-c2ccc(N=Nc3ccc4c(S(=O)(=O)O)cc(S(=O)(=O)O)c(N)c4c3O)c(C)c2)ccc1N=Nc1ccc2c(S(=O)(=O)O)cc(S(=O)(=O)O)c(N)c2c1O as the compound, how does the max activation read?
A: Its max activation is -5.28%.

Q: How did the max activation turn out when CCCCCCCCCCCC[n+]1ccc2ccccc2c1 was run?
A: Its max activation is -19.3%.

Q: C[C@@H]1C(=O)NC2=Nc3cccc(Cl)c3CN21 was tested. Which max activation did it give?
A: The max activation was 3.73%.

Q: With Cc1cccc(C)c1NC(=O)C1CCCCN1C (stereo not drawn) as the compound, how does the max activation read?
A: Its max activation is -1.93%.

Q: For NC(=O)[C@H]1O[C@@H](O)[C@H](O)[C@@H](O)[C@@H]1O, which max activation is on record?
A: Its max activation is -0.18%.

Q: With CCC(NC(C)C)C(O)c1ccc(O)c(O)c1 (stereo not drawn) as the compound, how does the max activation read?
A: The max activation was -0.219%.

Q: How did the max activation turn out when Cc1ccc(C(C)(C)c2ccc(C)cc2)cc1 was run?
A: Its max activation is -4.5%.

Q: With COc1cc2c(cc1O)CCN[C@]21CS[C@@H]2c3c(OC(C)=O)c(C)c4c(c3[C@H](COC1=O)N1[C@@H]2[C@H]2c3c(cc(C)c(OC)c3O)C[C@@H]([C@@H]1O)N2C)OCO4 as the compound, how does the max activation read?
A: The max activation was -17.5%.
